Results on 39 sequences are retold here after PMC5700166.

The experiment deals with T1, GST-Nv-NF-kB (Ser allele) (Nematostella vectensis, UniProt A7UNT2 2-411).
T1 sequence: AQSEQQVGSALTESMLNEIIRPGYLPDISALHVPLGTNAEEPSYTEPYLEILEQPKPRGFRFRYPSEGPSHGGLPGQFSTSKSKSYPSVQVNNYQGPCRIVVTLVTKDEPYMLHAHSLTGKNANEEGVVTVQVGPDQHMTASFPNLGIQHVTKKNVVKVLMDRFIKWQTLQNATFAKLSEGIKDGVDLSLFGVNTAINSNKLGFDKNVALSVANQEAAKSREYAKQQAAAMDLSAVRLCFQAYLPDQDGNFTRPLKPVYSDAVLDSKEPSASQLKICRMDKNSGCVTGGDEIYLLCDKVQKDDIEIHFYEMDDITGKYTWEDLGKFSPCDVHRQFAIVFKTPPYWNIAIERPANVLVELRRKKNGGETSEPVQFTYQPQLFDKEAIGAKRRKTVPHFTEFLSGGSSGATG
The experiment can be described thus: protein-binding microarray (PBM); PBM: ~300 nM protein, 6 mM HEPES pH 7.8, 80 mM KCl, 0.5 mM EDTA, 0.5 mM EGTA, 6% glycerol, 35 ng/ul poly-dIdC, 1% milk, 1 h, room temperature; Ap Aiptasia and Nv Nematostella (sea anemones) / Co Capsaspora / Aq Amphimedon (sponge) / Dm Drosophila / Hu human; RHD is the Rel homology domain; high values mean tight binding. Conditions: dsDNA, one strand shown.
Sequence “CCGATTAACATCAGGGGGGAACATGATGTTAATCGGGTCTTGATTCGCTTGACGCTGCTG” yielded a binding signal of 6.09 z-score.

For “CCGATTAACATCACCCCCTCCCCTGATGTTAATCGGGTCTTGATTCGCTTGACGCTGCTG”, the binding signal was 3.78 z-score.

Sequence “CCGATTAACATCAACTCCCCCCATGATGTTAATCGGGTCTTGATTCGCTTGACGCTGCTG” showed a binding signal of 4.05 z-score.

In the case of “CCGATTAACATCAGAACATCCCCTGATGTTAATCGGGTCTTGATTCGCTTGACGCTGCTG”, the binding signal turned out to be 6.48 z-score.

Sequence “CCGATTAACATCAGTTGTCCCGCTGATGTTAATCGGGTCTTGATTCGCTTGACGCTGCTG” returned a binding signal of 1.42 z-score.

Turning to “CCGATTAACATCAGGGGGTTATATGATGTTAATCGGGTCTTGATTCGCTTGACGCTGCTG”, the binding signal stood at 6.26 z-score.

“CCGATTAACATCAGGGGGGGGGATGATGTTAATCGGGTCTTGATTCGCTTGACGCTGCTG” showed a binding signal of 5.68 z-score.

Take “CCGATTAACATCAACTCCCCCCCTGATGTTAATCGGGTCTTGATTCGCTTGACGCTGCTG”: the binding signal stood at 4.48 z-score.

With “CCGATTAACATCAGGCATCCCCCTGATGTTAATCGGGTCTTGATTCGCTTGACGCTGCTG”, the binding signal was 4.92 z-score.

Sequence “CCGATTAACATCAAAAATGCCCCTGATGTTAATCGGGTCTTGATTCGCTTGACGCTGCTG” displayed a binding signal of 6.13 z-score.

Turning to “CCGATTAACATCATGGTACTTGTTGATGTTAATCGGGTCTTGATTCGCTTGACGCTGCTG”, the binding signal was found to be 1.85 z-score.

“CCGATTAACATCAGTACCGCGAATGATGTTAATCGGGTCTTGATTCGCTTGACGCTGCTG”: the binding signal was found to be 1.29 z-score.

In turn, “CCGATTAACATCAGGAACTCCCCTGATGTTAATCGGGTCTTGATTCGCTTGACGCTGCTG” showed a binding signal of 5.51 z-score.

For “CCGATTAACATCATACTTCCCCATGATGTTAATCGGGTCTTGATTCGCTTGACGCTGCTG”, the binding signal turned out to be 6.52 z-score.

“CCGATTAACATCACGAAAACCCCTGATGTTAATCGGGTCTTGATTCGCTTGACGCTGCTG”: the binding signal came out at 5.71 z-score.

“CCGATTAACATCAGGGGGGAGAATGATGTTAATCGGGTCTTGATTCGCTTGACGCTGCTG”: the binding signal turned out to be 6.04 z-score.

The sequence “CCGATTAACATCATCCCCCCCCATGATGTTAATCGGGTCTTGATTCGCTTGACGCTGCTG” had a binding signal of 4 z-score.

Take “CCGATTAACATCACATATCCCCCTGATGTTAATCGGGTCTTGATTCGCTTGACGCTGCTG”: the binding signal amounted to 6.2 z-score.

“CCGATTAACATCAGGGGGAGCACTGATGTTAATCGGGTCTTGATTCGCTTGACGCTGCTG”: the binding signal stood at 4.71 z-score.

Consider “CCGATTAACATCAGGGGATATACTGATGTTAATCGGGTCTTGATTCGCTTGACGCTGCTG”, for which the binding signal is 5.69 z-score.

For “CCGATTAACATCACTTCCCCCCATGATGTTAATCGGGTCTTGATTCGCTTGACGCTGCTG”, the binding signal was 4.67 z-score.

The sequence “CCGATTAACATCAGGGGACTTCATGATGTTAATCGGGTCTTGATTCGCTTGACGCTGCTG” yielded a binding signal of 6.12 z-score.

The sequence “CCGATTAACATCAGGTATTTCCATGATGTTAATCGGGTCTTGATTCGCTTGACGCTGCTG” returned a binding signal of 1.6 z-score.

“CCGATTAACATCAAACCACCCCCTGATGTTAATCGGGTCTTGATTCGCTTGACGCTGCTG” had a binding signal of 3.66 z-score.

“CCGATTAACATCAAATACCCCCCTGATGTTAATCGGGTCTTGATTCGCTTGACGCTGCTG” came in with a binding signal of 6.55 z-score.

“CCGATTAACATCACGGAAAAACCTGATGTTAATCGGGTCTTGATTCGCTTGACGCTGCTG” had a binding signal of 1.31 z-score.

In the case of “CCGATTAACATCACAGAAACCCCTGATGTTAATCGGGTCTTGATTCGCTTGACGCTGCTG”, the binding signal amounted to 4.97 z-score.

On to “CCGATTAACATCAGGGGGGATACTGATGTTAATCGGGTCTTGATTCGCTTGACGCTGCTG”, for which the binding signal was found to be 4.8 z-score.

For the sequence “CCGATTAACATCAGGGGACCCCCTGATGTTAATCGGGTCTTGATTCGCTTGACGCTGCTG”, the binding signal is 5.69 z-score.

Sequence “CCGATTAACATCAACACTCCCCCTGATGTTAATCGGGTCTTGATTCGCTTGACGCTGCTG” gave a binding signal of 5.61 z-score.

For “CCGATTAACATCAGAAAATCACCTGATGTTAATCGGGTCTTGATTCGCTTGACGCTGCTG”, the binding signal came to 4.87 z-score.

Consider “CCGATTAACATCAAGGGGGGGGGTGATGTTAATCGGGTCTTGATTCGCTTGACGCTGCTG”, for which the binding signal stood at 4.84 z-score.

In turn, “CCGATTAACATCAGGACTGCCCCTGATGTTAATCGGGTCTTGATTCGCTTGACGCTGCTG” showed a binding signal of 1.72 z-score.

“CCGATTAACATCAGGGGGTTGCATGATGTTAATCGGGTCTTGATTCGCTTGACGCTGCTG” registered a binding signal of 4.66 z-score.

As for “CCGATTAACATCAGGGCACCCCCTGATGTTAATCGGGTCTTGATTCGCTTGACGCTGCTG”, the binding signal was found to be 3.83 z-score.

“CCGATTAACATCAGGAACCCCCCTGATGTTAATCGGGTCTTGATTCGCTTGACGCTGCTG” returned a binding signal of 5.44 z-score.

On to “CCGATTAACATCAGGGGGGTTACTGATGTTAATCGGGTCTTGATTCGCTTGACGCTGCTG”, for which the binding signal was 4.18 z-score.

The sequence “CCGATTAACATCAGGGGGTTAAATGATGTTAATCGGGTCTTGATTCGCTTGACGCTGCTG” had a binding signal of 4.45 z-score.

With “CCGATTAACATCAGGGGGGAGACTGATGTTAATCGGGTCTTGATTCGCTTGACGCTGCTG”, the binding signal came to 5.69 z-score.
